# An excerpt weighted towards active compounds, which were near 0.51% of everything screened.
# E coli growth-1 – blocks Escherichia coli growth; OD600, 23 h; stronger effect = lower value; OD600 absorbance (test concentration not listed); hit rate 0.21% among 330,000; AID 1053175;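 active = OD600 absorbance below the run mean of sample wells minus 3.6 SD, in any replicate, cut at about 0.56 in these data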
# AddAB inh – less growth of phage-infected E. coli with AddAB. hit rate 0.29% among 330,000. inhibition, % at 11.9 µM. E. coli expressing H. pylori AddAB, absorbance growth; in the data active = inhibition above about 12%;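 note: 0% = vehicle wells of infected cells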
# E coli growth-2 – bacterial growth inhibition, counter-screen for AddAB inhibitors; hit rate 0.27% among 330,000; AID 449728; inhibition, % at 11.9 µM; E. coli V3065 growth, OD600 absorbance, 18 h;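 active = inhibition above the campaign's mean inhibition across all tested compounds plus 3 SD, cut at about 9.9% in these data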;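 note: uninfected addAB+ strain grown without phage in ampicillin broth; 0% = DMSO wells and 100% = ciprofloxacin 0.95 µg/ml wells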
# Tat export inh – inhibitors of E. coli Tat protein transport; E. coli MC4100 TorA-mCherry Tat export, fluorescence; inhibition, % at 10 µM; AID 488895; hit rate 0.036% among 340,000;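 active = mean replicate inhibition at least 50% and at least half of replicates individually reaching 50%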;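 note: exported cargo escapes ClpAP degradation while cytoplasmic cargo is degraded and loses fluorescence; 0% = median of neutral control wells and 100% = median of NaSCN control wells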
# phage Ecoli inh – E. coli growth loss with phage present | growth absorbance | hit rate 0.26% among 360,000 | inhibition, % at 11.9 µM; in the data active = inhibition above about 11%
# AddAB confirm – growth loss of T4-infected E. coli expressing H. pylori AddAB, confirmed. shares compounds with AddAB inh. E. coli V3065 expressing H. pylori AddAB, T4 phage, OD; T4 phage with gene 2 nonsense mutations. inhibition, % at 11.9 µM. hit rate 64% among 880. AID 488942;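 active = mean inhibition above a set limit taken from the earlier primary screen, cut at about 13% in these data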;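 note: higher means less bacterial growth since AddAB block lets phage replicate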
# RecBCD counter – reduces growth of phage-infected RecBCD+ E. coli, AddAB inhibitor counter-screen; shares compounds with AddAB inh; E. coli V66 + mutant T4 phage, OD growth; inhibition, % at 11.9 µM; hit rate 73% among 880; AID 488955;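 active = mean inhibition above the mean of solvent-only control wells plus 3 SD, cut at about 4% in these data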;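 note: optical density read after an 18 h incubation at 37 °C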
# bact viab count – counter-screen: bacterial growth inhibition; inhibition, % at 11.9 µM; AID 488956; bacterial viability, absorbance (AddAB counterscreen); shares compounds with AddAB inh; hit rate 35% among 880; in the data active = inhibition above about 25%
# RecBCD conf – growth loss of phage-infected V66 E. coli, RecBCD confirmation screen | shares compounds with phage Ecoli inh | E. coli V66 + T4 2- phage, growth OD | inhibition, % at 11.9 µM | hit rate 45% among 890;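 active = mean inhibition over triplicates exceeding the hit threshold derived in the original primary screen, cut at about 11% in these data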
# Ecoli viability – inhibits E. coli viability, flagging RecBCD hits as nonselective. shares compounds with phage Ecoli inh. absorbance (OD) growth. inhibition, % at 11.9 µM. hit rate 29% among 890. AID 651983; in the data active = inhibition above about 20%;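 note: E. coli strain V66 grown with compound alone and no phage infection; 0% = bacteria with DMSO vehicle only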
# AddAB phage OD – growth loss of phage-infected AddAB E. coli, RecBCD counter-screen. shares compounds with phage Ecoli inh. E. coli expressing H. pylori AddAB + T4 phage, OD growth; gene 2 mutant T4, recBCD-deleted host. inhibition, % at 11.9 µM. hit rate 45% among 890. AID 651984;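 active = mean inhibition above the solvent-only control wells' mean plus 3 SD, cut at about 22% in these data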;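 note: higher means less bacterial growth from phage killing when AddAB is blocked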
# Numbers without * were called inactive; / = not tested or not shown.
SMILES,E coli growth-1,AddAB inh,E coli growth-2,Tat export inh,phage Ecoli inh,RecBCD conf,Ecoli viability,AddAB phage OD,others
CN1CCN(c2ccc(NC(=O)c3ccc([N+](=O)[O-])o3)cc2Cl)CC1,0.31*,99*,92*,-12,23*,15*,20*,85*,AddAB confirm=98*;RecBCD counter=24*;bact viab count=95*
Oc1cc(-c2ccc(N3CCCCC3)nc2)cc2cccnc12,/,16*,15*,4,/,/,/,/,AddAB confirm=10;RecBCD counter=15*;bact viab count=13
O=C(NNC(=O)c1ccc2ccccc2c1O)c1ccccc1Cl,0.71,14*,15*,-4,12*,-1,0,6,AddAB confirm=10;RecBCD counter=10*;bact viab count=8
Cc1ccc(N2C(=O)N3C(c4ccc(Cl)cc4)C4C(=O)N(C5CCCCC5)C(=O)C4[C@]3(Cc3ccccc3)C2=O)cc1 (some centres undefined),0.74,/,/,/,/,/,/,/,
Nc1nonc1-n1nnc(C(=O)NN=Cc2ccc(OCc3ccccc3)cc2)c1CN1CCCCC1,0.72,/,/,/,/,/,/,/,
COc1cc(-c2nnc(COC(=O)c3ccc([N+](=O)[O-])o3)o2)cc(OC)c1OC,/,/,/,/,12*,-2,0,14,
O=C(O)c1cccc(NC(=S)N/N=C/c2ccccn2)c1,/,17*,16*,-3,23*,11*,15,17,AddAB confirm=19*;RecBCD counter=17*;bact viab count=18
CCOC(=O)C(C)=NNC(=O)c1cccc([N+](=O)[O-])c1,0.73,/,/,/,/,/,/,/,
CCc1nnc(NS(=O)(=O)c2ccc(N=Cc3c(C)[nH]n(-c4ccc(Cl)cc4)c3=O)cc2)s1,/,14*,9,-8,10,/,/,/,AddAB confirm=9;RecBCD counter=7.0*;bact viab count=11
COc1cc(C=NNC(=S)NC2CC3CCC2C3)ccc1O (centres undefined),0.63,/,/,/,/,/,/,/,
Cc1ccccc1NC(=O)NNC(=O)c1ccc2ccccc2c1O,0.73,6,6,-3,6,/,/,/,
O=C(O[C@@H]1OC2COC(=O)c3cc(O)c(O)c(O)c3-c3c(cc(O)c(O)c3O)C(=O)O[C@@H]([C@H]1O)[C@@H]2O)c1cc(O)c(O)c(O)c1,/,22*,23*,-1,/,/,/,/,AddAB confirm=20*;RecBCD counter=14*;bact viab count=10
O=C(NN=Cc1cc(Br)cc(Br)c1O)c1ccncc1,0.66,/,/,/,/,/,/,/,
Cc1[nH]c2ccccc2c1C=NNC(=O)c1cccc(Br)c1,0.64,/,/,/,/,/,/,/,
O=C(NC(NC(=S)Nc1ccc(Cl)cc1)C(Cl)(Cl)Cl)c1ccco1 (centres undefined),/,18*,15*,-53,20*,10,15,16,AddAB confirm=14*;RecBCD counter=18*;bact viab count=18
S=c1nc[nH]c2nc[nH]c12,0.67,80*,24*,1,25*,37*,40*,71*,AddAB confirm=63*;RecBCD counter=24*;bact viab count=50*
Cc1nnc(NCCc2ccccc2)c2ccccc12,0.52,18*,15*,10,13*,2,6,6,AddAB confirm=10;RecBCD counter=8.5*;bact viab count=10
COc1ccc(C=NNc2nc(-c3cccnc3)nc3ccccc23)cc1OC,0.61,/,/,/,/,/,/,/,
CCCCC(=O)NC(c1ccc(Cl)cc1Cl)c1ccc2cccnc2c1O (centres undefined),/,/,/,4,19*,13*,14,31*,
CCCCCCNC(=O)c1cn(CC)c2cc(N3CCN(C)CC3)c(F)cc2c1=O,0.067*,98*,97*,79*,98*,101*,102*,101*,AddAB confirm=101*;RecBCD counter=100*;bact viab count=101*
Oc1ccc(/C=N/Nc2ccc(Cl)nn2)c(O)c1O,/,2,3,-3,11*,3,2,21*,
C=CCN1CC(C)C(=NO)CC1C (centres undefined),0.71,/,/,/,/,/,/,/,
Cc1ccc(NC(=O)c2cc(S(=O)(=O)N3CCOCC3)cn2C)cc1F,0.72,2,1,-10,29*,-3,-3,-8,
Oc1ccc(F)c2cccnc12,0.68,1,1,-1,3,/,/,/,
CCNC(=S)NNC(=S)NCc1ccccc1,0.72,10,2,-5,11*,4,3,9,
SMILES,E coli growth-1,AddAB inh,E coli growth-2,Tat export inh,phage Ecoli inh,RecBCD conf,Ecoli viability,AddAB phage OD,others
CCn1cc(C(=O)N[C@@H](C)C(=O)NCCCO)c(=O)c2cc3c(cc21)OCO3,0.58,/,/,4,2,/,/,/,
O=C(NN=Cc1ccc2c(c1)OCO2)C(O)c1ccccc1 (centres undefined),0.68,/,/,/,/,/,/,/,
CCOC1OC(C(=O)O)=CC(c2coc3ccccc3c2=O)C1CCCO (centres undefined),0.72,/,/,/,/,/,/,/,
O=C(NNC(=O)c1cc2ccccc2cc1O)Nc1ccccc1F,0.68,12,9.9*,-5,11*,6,7,10,
CC(=NNC(=O)c1ccc(F)cc1)c1cccc(NC(=O)c2ccco2)c1,0.69,/,/,/,/,/,/,/,
CCC(=O)NC(c1cccs1)c1cc(Cl)c2cccnc2c1O (centres undefined),0.71,23*,26*,-4,26*,14*,21*,21,AddAB confirm=25*;RecBCD counter=22*;bact viab count=16
CC(=O)c1c(C)n([O-])c2cc(F)c(F)cc2[n+]1=O,0.11*,63*,53*,29,22*,23*,31*,91*,AddAB confirm=98*;RecBCD counter=26*;bact viab count=88*
CO/N=C(\C(=O)N[C@@H]1C(=O)N2C(C(=O)O)=C(COC(N)=O)CS[C@H]12)c1ccco1,/,-3,0,1,63*,93*,98*,81*,
CCc1nnc(NS(=O)(=O)c2ccc(N=Cc3c(C)[nH]n(-c4ccc(C)c(C)c4)c3=O)cc2)s1,/,16*,12*,-2,11*,7,4,23*,AddAB confirm=9;RecBCD counter=4.5*;bact viab count=11
COc1ccc(O)c(/C=N/NC(=O)c2ccc(CSc3nc(C)cc(C)n3)cc2)c1,/,16*,11*,3,11*,1,1,6,AddAB confirm=6;RecBCD counter=8.0*;bact viab count=-2
O=C(CNS(=O)(=O)c1ccccc1)NN=Cc1ccc(O)cc1,0.74,/,/,/,/,/,/,/,
O=C(/C=C1\NC2(CCCC2)Cc2ccccc21)C(=O)N/N=C/c1ccccc1O,/,16*,13*,1,25*,19*,22*,25*,AddAB confirm=30*;RecBCD counter=25*;bact viab count=22
O=C(Cc1ccccc1)NN=Cc1ccccc1OCc1ccc(Cl)cc1,0.75,/,/,/,/,/,/,/,
Cc1ccc(Cl)cc1C1=CC(=O)CC(c2ccc(F)cc2)C1 (centres undefined),0.7,/,/,/,/,/,/,/,
O=C(Nc1cccnc1)Nc1ccccc1Cl,0.7,0,0,-7,4,/,/,/,
O=C(NNC(=O)C1CCN(S(=O)(=O)c2ccc(Cl)cc2)CC1)c1ccccc1O,/,12*,7,-2,12*,-2,1,4,AddAB confirm=7;RecBCD counter=7.3*;bact viab count=8
O=C(NNC(=S)NC(=O)c1ccccc1[N+](=O)[O-])c1ccccc1O,0.44*,17*,17*,-6,13*,2,6,14,AddAB confirm=11;RecBCD counter=14*;bact viab count=16
COc1ccc(Cl)cc1C(=O)CSc1nc(N)cc(N)n1,0.67,98*,97*,3,3,/,/,/,AddAB confirm=-1;RecBCD counter=-1;bact viab count=-3
COc1ccc(C2C=CCNCC(=O)N2Cc2ccc(F)cc2)cc1 (centres undefined),0.7,/,/,/,/,/,/,/,

# Screening data deposited in PubChem by several laboratories.
